Active and inactive are the calls of the source. No rule for the calls is given here.

The target of the assay is Pantothenate synthetase (Mycobacterium tuberculosis (strain ATCC 25618 / H37Rv)) (UniProt P9WIL5). Description: Coupled enzyme confirmation of inhibitors against recombinant Mtb PanC (AID 375).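 Also: 0% = full reaction with vehicle and 100% = no enzyme background.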 The conditions noted are these: coupled enzyme assay; at 10 µM, hits give high values.
Chain of Pantothenate synthetase (Mycobacterium tuberculosis (strain ATCC 25618 / H37Rv)) (P9WIL5 whole entry, looked up): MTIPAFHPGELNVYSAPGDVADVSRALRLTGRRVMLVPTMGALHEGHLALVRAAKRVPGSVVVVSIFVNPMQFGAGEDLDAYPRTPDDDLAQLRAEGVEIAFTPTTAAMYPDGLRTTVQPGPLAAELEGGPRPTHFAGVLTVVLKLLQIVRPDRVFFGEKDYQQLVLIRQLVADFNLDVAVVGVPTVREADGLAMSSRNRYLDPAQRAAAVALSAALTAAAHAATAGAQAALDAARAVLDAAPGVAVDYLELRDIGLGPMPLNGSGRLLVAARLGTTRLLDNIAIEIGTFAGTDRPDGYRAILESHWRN
For the compound `CC(C)n1nc(C(=O)Nc2nc3ccc(S(C)(=O)=O)cc3s2)c2ccccc2c1=O`, the inhibition is 0% (inactive).
The same measure for `CCN(CC)CCCN1C(=O)C(=O)/C(=C(/O)c2ccccc2)C1c1ccccn1` (configuration not stated): 0% (inactive).
Next, `c1ccc(N=P(c2nc3ccccc3o2)(N2CCOCC2)N2CCOCC2)cc1`: 0% (inactive).
As to `O=C(c1ccc(S(=O)(=O)N2CCOCC2)cc1)N(c1ccc(F)cc1)C1C=CS(=O)(=O)C1` (configuration not stated), the inhibition is 0% (inactive).
For the compound `Cc1cc(C)nc(SC2=CS(=O)(=O)c3ccccc32)n1`, the inhibition was 0% (inactive).
The same measure for `Fc1ccc(-c2ccc(-c3nn4c(-c5ccco5)nnc4s3)o2)cc1`: 14% (inactive); for `CSCC[C@@H](Nc1nc(-c2ccccc2)nc2c1oc1ccccc12)C(=O)O`: 4% (inactive); for `CCCCn1c(SCC(=O)N2CC(=O)Nc3ccccc32)nnc1-c1ccoc1C`: 3% (inactive).
`CCCOc1ccc(C2c3c(oc4ccccc4c3=O)C(=O)N2CCCN2CCOCC2)cc1` (configuration not stated): the inhibition was 4% (inactive).
Next, `Cc1cc(=O)oc2cc(Oc3ncccn3)ccc12`: 6% (inactive).
With `CC1(C)Cc2c(c(=S)nc(-c3ccccc3)n2CCO)CO1`, the inhibition was 9% (inactive).
The same measure for `O=C(CN1CCOCC1)N1CCCc2c1c(=O)oc1ccc(OCc3ccccc3)cc21`: 4% (inactive); for `O=C(NCc1ccc(Cl)cc1)c1ccc(COCC(F)(F)F)o1`: 0% (inactive).
Next, `S=C(c1ccc(N2CCOCC2)cc1)N1CCCCC1`: 2% (inactive).
Consider `N#Cc1c(NC(=O)c2ccc(Br)o2)n(-c2ccccc2)c2nc3ccccc3nc12`, for which the inhibition was 2% (inactive).
In the case of `O=C(CSCc1ccc(F)cc1)NC1CCCC1`, the inhibition was 0% (inactive).
Next, `COc1ccc(Cl)cc1-c1n[nH]c(=S)o1`: 0% (inactive); `CCCCNC(=O)CN(C1CCCCC1)S(C)(=O)=O`: 8% (inactive); `CCN1CCN(C(c2ccc(F)cc2)c2nnnn2Cc2cccs2)CC1` (configuration not stated): 0% (inactive).
Next, `Cn1c(Cc2csc(N)n2)nnc1SCC(=O)NC1CCCCC1`: 4% (inactive); `Cc1ccc(S(=O)(=O)N2CCCN(S(=O)(=O)C3CCS(=O)(=O)C3)CC2)cc1` (configuration not stated): 2% (inactive); `COC(=O)C1CCN(C(=O)CN2C(=O)NC(CCc3ccccc3)C2=O)CC1` (configuration not stated): 0% (inactive).

Values taken from PubChem BioAssay.
